In the library only some 0.93% were active in any assay of this set; here they are far more common.
LAP4-GFP MLPCN: yeast TOR pathway LAP4-GFP modulation; S. cerevisiae LAP4-GFP multiplex, flow cytometry GFP, 3 h; median GFP as percent of DMSO wells; GFP response vs DMSO, % at 10 µM; 0.34% of 320,000 active;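 active means GFP response vs DMSO above a set limit, about the screen mean plus 3 SD, cut at about 150% in these data; inconclusive means under 70 cell events counted for the yeast strain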
AGP1-GFP MLPCN: yeast TOR pathway AGP1-GFP modulation. S. cerevisiae AGP1-GFP multiplex flow cytometry, 3 h; GFP as percent of DMSO wells. GFP response vs DMSO, % at 10 µM. 0.02% of 320,000 active. AID 2066;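 active means GFP response relative to DMSO above a set limit, near screen average plus 3 SD, cut at about 150% in these data; inconclusive means fewer than 70 cells counted for the yeast strain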;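 further: median GFP channel fluorescence of the gated AGP1 strain per well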
CIT2-GFP yeast: yeast TOR pathway CIT2-GFP modulation. S. cerevisiae CIT2-GFP strain, flow cytometry, 3 h; 100 means same as DMSO wells. GFP response vs DMSO, % at 10 µM. 0.065% of 320,000 active. AID 2029;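 active means GFP response relative to DMSO above a set limit, near the screen mean plus 3 SD, cut at about 150% in these data; inconclusive means Fewer than 70 cells measured for a yeast strain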;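 further: ratio of well median GFP fluorescence to mean of DMSO wells on the plate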
RPL19A TOR yeast: yeast TOR pathway RPL19A-GFP modulation; AID 2025; S. cerevisiae RPL19A-GFP strain, flow cytometry, 3 h; hits give low values; percent response vs DMSO, % at 10 µM; 0.3% of 330,000 active;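 active means percent response vs DMSO below 50%; inconclusive means fewer than 70 events counted for the yeast strain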;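 further: median channel GFP fluorescence of the barcoded RPL19A-GFP strain; lower means less RPL19A-GFP as with rapamycin TOR inhibition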
MEP2 TOR yeast: yeast TOR pathway MEP2-GFP modulation; S. cerevisiae MEP2-GFP strain, flow cytometry GFP, 3 h; 100% = DMSO control level; GFP response vs DMSO, % at 10 µM; 0.51% of 330,000 active; AID 2016;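 active means GFP response versus DMSO above a set limit, roughly screen mean plus 3 SD, cut at about 180% in these data; inconclusive means fewer than 70 cells counted for a yeast strain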;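 further: median GFP fluorescence of the barcode-gated MEP2-GFP cells per well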
Large screens that a line does not name were inactive; [ ] = another dose, or the depositor's remark.

N#CC(C#N)=Cc1c[nH]c(=O)c(C#N)c1Nc1ccccc1	AGP1-GFP MLPCN inconclusive, CIT2-GFP yeast inconclusive, MEP2 TOR yeast 266[may fluoresce violet]
O=C(CSc1ncn[nH]1)Nc1nnc(-c2ccccc2)s1	none
O=C(CCNc1ccc(F)cc1)c1ccco1	CIT2-GFP yeast inconclusive, RPL19A TOR yeast 44[may fluoresce violet], MEP2 TOR yeast 276[may fluoresce violet]
Oc1c(C(c2ccc(Cl)cc2)N2CCCC2)cc(Cl)c2cccnc12 (stereo unspecified)	LAP4-GFP MLPCN 389[may fluoresce violet], AGP1-GFP MLPCN inconclusive, CIT2-GFP yeast inconclusive
Cc1nn(Cc2ccc([N+](=O)[O-])cc2)c(=O)n1-c1ccc(Cl)cc1	none
C/C(Cc1ccccc1)=N\NC(=O)CNC(=O)c1cccc(F)c1	none
Nc1c(C(=O)O)sc2nc3c(cc12)CCCC3	none
COCCn1c(C)cc(O)c(C(=O)Nc2cccc(Cl)c2)c1=O	CIT2-GFP yeast inconclusive, MEP2 TOR yeast 191[may fluoresce violet]
O=C(Nc1cccc(O)c1)C1CC(c2c(F)cccc2Cl)=NO1 (stereo unspecified)	none
O=C(CSCc1cccc(Br)c1)N=Nc1c(O)[nH]c2ccccc12	LAP4-GFP MLPCN 165
O=C(NCC(=O)N1CCN(C(c2ccccc2)c2ccccc2)CC1)c1ccccc1F	none
COc1ccc(CCC(=O)NCCOc2ccc(C)cc2)cc1	none
COc1ccc(C(=O)NNC(=S)NC(=O)c2ccco2)cc1	none
CC1=CC(=O)c2ccccc2C1=O	none
COC(=O)Cc1c(C)c2ccc(O)c(CNCc3ccc(OC)c(OC)c3)c2oc1=O	AGP1-GFP MLPCN inconclusive, CIT2-GFP yeast inconclusive, MEP2 TOR yeast 547[may fluoresce violet]
COc1cccc(N2CCN(c3ccc4nnc(CCC(=O)Nc5ccc(OC)c(OC)c5)n4n3)CC2)c1	none
Cc1ccc(OCC(=O)Nc2ccc(NC(=O)c3ccco3)cc2)c(C)c1	none
CSc1nc(-c2ccc(C)cc2)nc(N)c1C#N	none
O=C(Cc1ccc(Br)cc1)NC1CCCCC1	none (no result: CIT2-GFP yeast)
Cc1ccc2ccc(C(Nc3ccccn3)c3ccccc3)c(O)c2n1 (stereo unspecified)	none
Cc1ccc(CCNC(=O)CCS(=O)(=O)Cc2ccc(C)cc2)cc1	none
CC1CCCC(N2CCN(S(=O)(=O)c3ccccc3)CC2)C1 (stereo unspecified)	AGP1-GFP MLPCN inconclusive, CIT2-GFP yeast inconclusive, MEP2 TOR yeast 226[may fluoresce violet]
CCOc1ncccc1C(=O)OCC(=O)c1ccccc1	none
COCCNC(=O)C(c1ccc(O)cc1)N(Cc1ccco1)C(=O)CCC(=O)Nc1ccccn1 (stereo unspecified)	AGP1-GFP MLPCN inconclusive, CIT2-GFP yeast inconclusive, RPL19A TOR yeast 48[may fluoresce violet], MEP2 TOR yeast 230[may fluoresce violet]
CN1C(=O)c2ccc(C(=O)NCc3ccccn3)cc2C1=O	none
Fc1ccc(C2Nc3cccc4cccc(c34)N2)cc1	LAP4-GFP MLPCN 159, MEP2 TOR yeast 202
Cc1ccc(-c2nnn(CC(=O)N(CC(=O)NC3CCCC3)c3ccc(F)cc3)n2)o1	MEP2 TOR yeast 179
Cc1ccc(OCc2ccc(C(=O)Nc3nccs3)o2)cc1C	AGP1-GFP MLPCN inconclusive, CIT2-GFP yeast inconclusive, RPL19A TOR yeast 15[may fluoresce violet], MEP2 TOR yeast 255[may fluoresce violet]
O=C(CCCc1nc2ccccc2s1)NCc1ccc(F)cc1	none
Cc1ccc(-n2nnnc2C(Cl)(Cl)c2nnnn2-c2ccc(C)cc2)cc1	LAP4-GFP MLPCN 168
CC(C)N1CCN(C(=O)c2cccc(Cl)c2)CC1	none
COC(=O)c1sc(-c2ccc(C(C)(C)C)cc2)cc1NC(=O)CCC(=O)O	RPL19A TOR yeast 40
Cc1cc(C)nc(/N=C(/NC(=O)c2ccccc2)Nc2ccccc2)n1	CIT2-GFP yeast inconclusive, RPL19A TOR yeast 33[may fluoresce violet], MEP2 TOR yeast 444[may fluoresce violet] (no result: AGP1-GFP MLPCN)
O=C(NCCCN1CCN(c2cccc(Cl)c2)CC1)c1ccc(N2CCCC2=O)cc1	none
CC1=C(C(=O)N2CCCC(N3CCN(c4cccc(Cl)c4)CC3)C2)OCCO1 (stereo unspecified)	none
Cc1ccc(/C=C/c2nnc(-c3cccs3)o2)cc1	none
CN1CCc2nc3sc(C(=O)C45CC6CC(CC(C6)C4)C5)c(N)c3cc2C1	CIT2-GFP yeast inconclusive, MEP2 TOR yeast 257[may fluoresce violet]
O=C(CNC1CCCCC1)Nc1ccc(S(=O)(=O)N2CCCCC2)cc1	none
Cc1ccc(CC(=O)NCC(O)c2ccccc2)cc1 (stereo unspecified)	AGP1-GFP MLPCN inconclusive, CIT2-GFP yeast inconclusive, RPL19A TOR yeast 46[may fluoresce violet], MEP2 TOR yeast 284[may fluoresce violet]
CCOc1ccc(C(=O)NCc2cccnc2)cc1[N+](=O)[O-]	none
Cc1ccc(NC(=O)c2ccc(=O)n(CC(=O)Nc3ccccc3)n2)cc1	CIT2-GFP yeast inconclusive, RPL19A TOR yeast 45[may fluoresce violet]
CC(C)c1cc(NC(=O)C(C)(C)C)cc(C(C)C)c1O	CIT2-GFP yeast inconclusive, MEP2 TOR yeast 202[may fluoresce violet]
CN1CCN(c2ccc(S(=O)(=O)N3CCCCC3)cn2)CC1	CIT2-GFP yeast inconclusive, MEP2 TOR yeast 208[may fluoresce violet] (no result: AGP1-GFP MLPCN)
COc1ccc(C2N(c3ccc(Cl)cc3)N=C(C(C)=O)N(C)N2C(C)=O)cc1 (stereo unspecified)	MEP2 TOR yeast 240
O=C1CCN(C(=O)c2ccc(Cl)cc2)N1	none
O=C(CCc1c[nH]c2ccccc12)NCCc1ccccc1	none
CCOc1ncccc1C(=O)OCCN1C(=O)c2ccccc2C1=O	CIT2-GFP yeast inconclusive, RPL19A TOR yeast 29[may fluoresce violet], MEP2 TOR yeast 495[may fluoresce violet] (no result: AGP1-GFP MLPCN)
O=C1NCCN1C(=O)c1ccccc1F	none
COC(=O)c1sc(-c2ccc(Cl)cc2)cc1NC(=O)/C=C/C(=O)O	AGP1-GFP MLPCN inconclusive, CIT2-GFP yeast inconclusive, RPL19A TOR yeast 43[may fluoresce violet], MEP2 TOR yeast 351[may fluoresce violet]
Cc1ccc(NC(=O)c2cc(C(=O)Nc3ccc(C)cc3)n(C)n2)cc1	AGP1-GFP MLPCN inconclusive, CIT2-GFP yeast inconclusive, RPL19A TOR yeast 39[may fluoresce violet], MEP2 TOR yeast 227[may fluoresce violet]
C/C(Cl)=C/CN1C(=O)C2C3C=CC(C3)C2C1=O (stereo unspecified)	AGP1-GFP MLPCN inconclusive, CIT2-GFP yeast inconclusive, RPL19A TOR yeast 25[may fluoresce violet], MEP2 TOR yeast 247[may fluoresce violet]
COc1ccc(NC(=O)CN2CCN(c3nc(-c4cccc(OC)c4)cs3)CC2)cc1	none (no result: CIT2-GFP yeast)
C=CCOc1c(Cl)cc(/C=N/O)cc1OC	none
CC1(C)Cc2cccc(OCC(=O)Nc3ccccc3N3CCOCC3)c2O1	AGP1-GFP MLPCN inconclusive, CIT2-GFP yeast inconclusive, RPL19A TOR yeast 16[may fluoresce violet], MEP2 TOR yeast inconclusive
COc1ccc(NC(=O)C2CCN(C(=O)c3ccco3)CC2)c(OC)c1	AGP1-GFP MLPCN inconclusive, CIT2-GFP yeast inconclusive, RPL19A TOR yeast 42[may fluoresce violet], MEP2 TOR yeast 689[may fluoresce violet]
Clc1ccc(-n2nnnc2-c2ccccc2)cc1	none
Cc1ccc(NCN2C(=O)C3C4C=CC(C4)C3C2=O)cc1 (stereo unspecified)	LAP4-GFP MLPCN 210
CC(=O)Oc1ccc(/C=C(\NC(=O)c2ccco2)C(=O)Nc2ccc(C(C)=O)cc2)cc1	CIT2-GFP yeast inconclusive, MEP2 TOR yeast 532[may fluoresce violet]
CC(Oc1ccc(F)cc1)C(=O)NN (stereo unspecified)	none
CCCc1nnc(NC(=O)CCC(=O)N2CCN(Cc3ccc(C)cc3C)CC2)s1	none
O=Cc1c(Sc2ccccn2)nc2ccccn2c1=O	none
